Assay outcomes deposited in PubChem by several laboratories.
MLLE-PAM2 inh: blocks PAM2 peptide binding to the PABP1 MLLE domain | P11940 | GST-MLLE / FITC-PAM2 fluorescence polarization | inhibition, % at 20 µM | 0.36% of 360,000 active | AID 588489; in the data active = inhibition above about 35%, passing the limit was not always enough;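 note: plate controls were DMSO wells with GST-MLLE for no effect and wells lacking GST-MLLE protein for full effect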
PABP polyA inh: PABP-poly(A) binding inhibition; P11940; PABP-poly(A) RNA binding, fluorescence polarization; calls only at 35 µM; 1% of 290,000 active; AID 2014;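 note: calls also rest on retests at 20 µM and on dose response follow-up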
PERK inh: blocks human PERK kinase | AID 1416 | CHO PERK-DD fusion, SEAP luminescence translation reporter | inhibition, % at 5.6 µM | 0.17% of 220,000 active | Q9NZJ5;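 active = inhibition above the mean inhibition of all tested compounds plus 3 SD, set separately per screening campaign, cut at about 2.9% in these data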;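 note: PERK kinase domain activated by AP20187 dimerizer at 100 nM; 0% = DMSO with dimerizer and 100% = rapamycin at 8.4 µM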
eIF4E-4G inh: blocks eIF4E binding to eIF4G. TR-FRET eIF4E-eIF4GI(517-606) binding, 2 h. AID 782. P63073+Q04637. inhibition, % at 21.7 µM. 0.37% of 220,000 active;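 active = inhibition above about 30%, limit read from the data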;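 note: 0% = full FRET control wells and 100% = background wells lacking eIF4GI fragment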
eIF4H FP inh: inhibitors of RNA binding by human eIF4H; Q15056; eIF4H fluorescence polarization binding assay; inhibition, % at 35 µM; 0.94% of 290,000 active; AID 2012;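 note: calls also rest on retests at 20 µM and on dose response follow-up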
Numbers without * were called inactive; i = inactive; ? = inconclusive; / = no result given; + = active, no number. Hits are enriched below; roughly 1.6% of the tested compounds scored in any of these assays. Unless noted, the rule behind the calls is not given here.

SMILES	MLLE-PAM2 inh	PABP polyA inh	PERK inh	eIF4E-4G inh	eIF4H FP inh
CCOC(=O)N1CCN(c2ccncc2S(=O)(=O)N2CCCCC2)CC1	2.2	i	/	/	3.8
O=c1c2ccccc2sn1-c1nccs1	28.8	?	0.1	68.2*	4.5
Cc1nc2scc(-c3ccccc3)c2c(=O)n1N=C1C=CC(=O)C=C1	/	+	0.1	4.7	71.4*
CCOC(=O)C1=C(C)N=c2s/c(=C/c3ccc(OCC(=O)O)cc3)c(=O)n2C1c1ccc(F)cc1 (centres undefined)	-9.3	i	/	/	2.5
CCC(=O)NC(=S)Nc1ccc(S(=O)(=O)N2CCN(C)CC2)cc1	-0.4	i	-0.4	7.5	-3.7
O=S(=O)(Nc1ccccc1)c1cccc2nsnc12	10.0	i	/	/	71.2*
C=CCN1C(=O)/C(=C2/Sc3ccccc3N2CCCS(=O)(=O)O)SC1=S	41.4*	i	1.1	6.1	11.9
CCOC(=O)c1nc2ccc(C)cc2c2c1C1CC(c3c(Cl)cccc31)N2C(=O)OCc1ccccc1 (centres undefined)	1.0	/	/	/	/
CC(NC(=O)Cn1cnc2c1c(=O)n(C)c(=O)n2C)c1ccccc1 (centres undefined)	-0.1	+	0.8	10.0	-8.2
CN(C)C=NC(=O)c1cn(-c2ccc(F)cc2)c(=O)c2ccccc12	6.8	i	0.2	3.5	9.9*
CCOC(=O)c1sc(NC(=S)NC(=O)c2ccco2)nc1C	41.3*	i	1.1	2.1	4.2
O=c1cc(-c2ccc(O)cc2)oc2c1ccc1ccccc12	-21.9	/	/	/	/
CCOC(=O)c1c(C)[nH]c(C(=O)COC(=O)c2ccco2)c1C	11.4	/	/	/	/
O=[N+]([O-])/C(C(=C(Cl)Cl)N1CCN(Cc2ccccc2)CC1)=C1\NCCN1Cc1ccc(Cl)nc1	-5.0	i	0.3	-1.9	4.4
CC1(C)CC(N2CCN(Cc3ccccc3)CC2)=CC(=[N+]2CCCCC2)C1	-105.3	i	1.0	-8.5	7.6
Nc1c(/C=C2/C=CC(=O)C(O)=C2)c(=O)nc2sc(CC(=O)N3CCCC3)nn12	-33.6	+	/	/	55.2*
N#CCc1ccc(OC(=O)c2ccncc2)cc1	4.3	/	/	/	/
Cc1ccc(OCC(=O)N2CCN(S(=O)(=O)c3ccccc3)CC2)c([N+](=O)[O-])n1	-7.8	+	-0.1	2.6	?
Oc1cc2c(cc1C(c1ccc(Cl)c(Cl)c1)N1CCCC1)OCO2 (centres undefined)	30.1	i	1.6	37.8*	2.1
CCCn1c(Nc2cccc(OC)c2)nc2ccccc21	-7.5	i	/	/	6.1
COC(=O)C(Cc1ccccc1)NC(=O)CCCC(=O)NCc1cccc(OC)c1 (centres undefined)	-8.2	i	/	/	-8.6
COc1cccc(CNC(=O)CS(=O)(=O)Cc2nc(-c3ccc(C)cc3)oc2C)c1OC	-10.7	i	/	/	-1.6
COc1ccc(CNC(=O)c2cncc(Br)c2)cc1	-2.4	i	/	/	4.4
O=C(NC(=S)Nc1ccc(CN2CCOCC2)cc1)c1ccc([N+](=O)[O-])cc1	51.6*	i	0.2	1.3	-5.4
Cc1ccc(C(=O)NC(=S)Nc2cccc(-c3nc4ccccc4s3)c2)cc1	40.8*	i	0.7	0.1	9.8
SMILES	MLLE-PAM2 inh	PABP polyA inh	PERK inh	eIF4E-4G inh	eIF4H FP inh
C=CCSc1nnc(NC(=O)c2cn(CC)c3nc(C)ccc3c2=O)s1	-99.6	+	0.1	-3.3	48.8
O=C(/C=C/c1ccco1)N/C(=C\c1ccco1)C(=O)NCCc1nc2ccccc2[nH]1	-2.9	+	1.0	4.6	77.0*
O=C(CN1c2cccc3cccc(c23)S1(=O)=O)N1CCN(c2ccccc2)CC1	0.9	/	/	/	/
Cc1cc(C)cc(Nc2ccc(C(=O)O)cc2N)c1	13.1	+	0.7	3.1	53.6*
Cc1ccc(NC(=O)CSc2nc(-c3ccco3)nc3cc(=O)[nH]n23)c(Cl)c1	-4.1	+	/	/	85.7*
Cc1ccc(NC(=O)CCC(=O)c2cccs2)cc1F	4.7	i	/	/	-4.2
O=C(c1ccccc1)N(Nc1ccccc1)c1ccccc1	6.3	i	0.8	98.5*	5.3
Cc1ccc(OCC(=O)NC(=S)Nc2ccc(Br)cn2)cc1	-33.9	i	1.1	-1.1	18.6
COc1ccccc1OCC(=O)NCc1cccs1	13.0	i	2.9	4.2	-3.9
CCCc1cc(=O)[nH]c(SCC(=O)NC(=O)OCC)n1	19.1	i	0.9	1.1	-7.9
Cc1ccc(-c2cc(C(=O)Nc3ccc(S(=O)(=O)Nc4ncccn4)cc3)[nH]n2)c(O)c1C	-7.9	i	1.6	-9.0	3.7
Cc1nc(C)c(C(=O)OCC(=O)Nc2cccc(C)c2C)s1	3.7	/	/	/	/
CCN(CC)c1ccc(/C=N/N2C(C)CCCC2C)c(O)c1 (centres undefined)	-12.0	i	/	/	-0.8
Cc1ccc(Sc2nnc(Cc3ccccc3)c3ccccc23)cc1	21.7	i	-0.2	/	-16.2
CCCCC(CC)Cn1c(N)c(C#N)c2nc3ccccc3nc21 (centres undefined)	-14.0	+	0.8	-11.9	68.4*
CN1CCN(c2nc3nonc3nc2N2CCN(C)CC2)CC1	24.8	+	1.6	5.1	80.2*
O=C(C1CCN(S(=O)(=O)c2ccccc2)CC1)N1CCN(Cc2ccccc2)CC1	-13.0	i	/	/	12.1
COc1ccc(N2CCN(c3oc(-c4ccco4)nc3C#N)CC2)cc1	6.0	i	1.1	-2.4	100.5*
COC/C=C/C1=CC2=CC(=O)C(C)(OC(=O)c3cnc4ccccc4n3)C(=O)C2=CN1CC1CC1 (centres undefined)	8.8	/	/	/	/
Nc1c(C(=O)NCc2cccnc2)sc(=S)n1-c1ccccc1	32.6	i	0.2	32.6*	-4.0
CCOC(=O)C1CCCN(C(=O)c2ccccc2SCCOC)C1 (centres undefined)	40.3*	i	0.3	-6.3	8.4
Cc1c(C(=O)NC2CCCC2)oc2ccccc12	4.5	/	/	/	/
CN1C2=C(C(=O)CC(C)(C)C2)C(c2cccs2)C2=C1CC(C)(C)CC2=O	5.4	/	/	/	/
O=C(O)c1ccc2c(c1)C(=O)N(c1cccc(-c3nc4ccccc4s3)c1)C2=O	5.8	i	0.6	46.3*	0.2
CC(C)C(=O)N1CCCC1(C)C(=O)Nc1cccc(Oc2ccccc2)c1 (centres undefined)	-4.3	/	/	/	/
CN(Cc1ccccc1)C1=CC(=[N+]2CCCCC2)CC(C)(C)C1	-124.5	+	0.3	3.6	-9.5
C[C@H](CO)N1C[C@H](C)[C@H](CN(C)C(=O)c2ccccc2)OCc2ccccc2-c2c(n(C)c3ccccc23)C1=O	0.9	/	/	/	/
Cc1nnc(SCC(=O)Nc2sccc2C#N)n1Cc1ccccc1	-12.3	+	-1.1	3.5	28.8*
